According to PubChem BioAssay (NCI):
The panel holds about 79,000 compounds, 15% with a hit somewhere; the sample as a whole holds those more often. The source made the active and inactive calls. Cut-off read from the data, not from the text of the source: active = growth inhibition above about 70%; inactive = the rest.

Experiments:
[1] = NCI Yeast Anticancer Drug Screen. Data for the rad52 strain (AID 147);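 note: 0% = growth of vehicle-treated control cultures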; conditions: S. cerevisiae rad52 mutant growth inhibition, active compounds read high
Procedure, shortened: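 Read-out: growth inhibition versus vehicle-treated controls. Cells were a DNA repair-deficient yeast strain treated with compounds.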

[2] = NCI Yeast Anticancer Drug Screen. Data for the wt1 strain (AID 149);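 note: 0% = growth of vehicle-treated wt1 cultures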; conditions: S. cerevisiae wt1 strain (SPY 50644) growth inhibition, active compounds read high
Procedure, shortened: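 Vehicle-normalised growth inhibition; strain wt1; compound exposure.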

[3] = NCI Yeast Anticancer Drug Screen. Data for the rad50EPP+ strain (AID 151);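 note: 0% = growth of vehicle-treated control cultures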; conditions: S. cerevisiae rad50 mutant strain, active compounds read high
Procedure, shortened: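 Growth inhibition read against vehicle controls in rad50EPP+ yeast, a strain altered in DNA damage repair, after compound exposure.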

[4] = NCI Yeast Anticancer Drug Screen. Data for the mgt1 strain (AID 153); conditions: S. cerevisiae mgt1 mutant growth inhibition, active compounds read high
Procedure, shortened: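 mgt1 yeast grown with test compound; read-out is growth inhibition versus vehicle-treated cultures.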

[5] = NCI Yeast Anticancer Drug Screen. Data for the rad50 strain (AID 155);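 note: 0% = growth of vehicle-only cultures of the same strain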; conditions: S. cerevisiae rad50 strain growth inhibition, active compounds read high
Procedure, shortened: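 A DNA repair-deficient yeast mutant serves as the test organism; compound-induced growth inhibition is calculated against vehicle-treated cells.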

[6] = NCI Yeast Anticancer Drug Screen. Data for the mec2-1 strain (AID 157); conditions: S. cerevisiae mec2-1 strain, active compounds read high
Procedure, shortened: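 Yeast mec2-1 mutant treated with compound. Readout: growth inhibition vs vehicle controls.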

[7] = NCI Yeast Anticancer Drug Screen. Data for the rad14 strain (AID 159);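 note: 0% = growth of vehicle-treated control cultures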; conditions: S. cerevisiae rad14 strain growth inhibition, active compounds read high
Procedure, shortened: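 Vehicle-treated cultures served as the baseline for growth inhibition of a DNA repair-mutant yeast strain exposed to each compound.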

[8] = NCI Yeast Anticancer Drug Screen. Data for the sgs1 mgt1 strain (AID 161);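 note: 0% = growth of cultures given vehicle only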; conditions: S. cerevisiae sgs1 mgt1 strain, active compounds read high
Procedure, shortened: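 Test agents were incubated with a DNA-repair-mutant yeast strain. Growth was then read and compared against vehicle-treated controls.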

[9] = NCI Yeast Anticancer Drug Screen. Data for the CLN2oe strain (AID 163);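 note: 0% = growth of vehicle-only control cultures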; conditions: S. cerevisiae CLN2oe strain, active compounds read high
Procedure, shortened: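 Read-out: yeast growth inhibition, expressed relative to vehicle-only controls. The strain bears an engineered cell-cycle alteration.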

[10] = NCI Yeast Anticancer Drug Screen. Data for the cln2 rad14 strain (AID 165);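 note: 0% = growth equal to vehicle treated cultures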; conditions: S. cerevisiae cln2 rad14 strain, active compounds read high
Procedure, shortened: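 cln2 rad14 yeast strain; compound exposure; growth inhibition read vs vehicle controls.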

[11] = NCI Yeast Anticancer Drug Screen. Data for the bub3 strain (AID 167); conditions: S. cerevisiae bub3 mutant strain, active compounds read high
Procedure, shortened: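 Inhibition values come from growth of compound-treated mutant yeast normalised to vehicle-treated controls.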

[12] = NCI Yeast Anticancer Drug Screen. Data for the wt2 strain (AID 169);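 note: 0% = growth of vehicle-treated yeast cultures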; conditions: S. cerevisiae wt2 strain growth inhibition, active compounds read high
Procedure, shortened: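 Read-out: growth inhibition versus vehicle-treated control cultures after compound exposure of the yeast strain.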

[13] = NCI Yeast Anticancer Drug Screen. Data for the mlh1 strain (AID 171);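 note: 0% = growth of vehicle-treated control cultures of the same strain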; conditions: S. cerevisiae mlh1 strain growth inhibition, active compounds read high
Procedure, shortened: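 Read-out: growth inhibition versus vehicle controls. Strain: engineered yeast with a defined DNA repair or cell cycle defect, compound-treated.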

[14] = NCI Yeast Anticancer Drug Screen. Data for the sgs1 strain (AID 173);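 note: 0% = growth of vehicle-only control cultures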; conditions: S. cerevisiae sgs1 mutant, active compounds read high
Procedure, shortened: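 Read-out: yeast growth inhibition relative to vehicle controls, following compound exposure of a strain with a defined DNA repair/cell cycle alteration.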

[15] = NCI Yeast Anticancer Drug Screen. Data for the mlh1 rad18 strain (AID 175); conditions: S. cerevisiae mlh1 rad18 strain growth inhibition, active compounds read high
Procedure, shortened: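 Yeast w/ defined DNA-repair lesions; compound exposure; growth vs vehicle controls → % inhibition.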

[16] = NCI Yeast Anticancer Drug Screen. Data for the rad18 strain (AID 177); conditions: S. cerevisiae rad18 mutant growth inhibition, active compounds read high
Procedure, shortened: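 Readout: growth inhibition vs vehicle controls. Cells: genetically altered yeast strain, DNA repair defect.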

[17] = at 5.0 µM (retest, dose inferred, filed as 0.5)
[18] = at 50.0 µM (retest, dose inferred, filed as 5.0)

Measured: growth inhibition

Oc1[nH]c2ccccc2c1N=NC(=S)N1CCCCC1
inactive: [1]; at 1.2 µM 6% | [1]; at 3.7 µM 11% | [1]; at 11.0 µM 19% | [2]; at 1.2 µM -1% | [2]; at 3.7 µM 0% | [2]; at 11.0 µM 4% | [3]; at 1.2 µM 6% | [3]; at 3.7 µM 16% | [3]; at 11.0 µM 28% | [3]; at 33.0 µM 39% | [3]; at 100.0 µM 58% | [4]; at 1.2 µM 0% | [4]; at 3.7 µM 1% | [4]; at 11.0 µM 23% | [5]; at 1.2 µM 5% | [5]; at 3.7 µM 11% | [5]; [17] 11% | [5]; at 11.0 µM 13% | [6]; at 1.2 µM 4% | [6]; at 3.7 µM 6% | [6]; [17] 41% | [6]; at 11.0 µM 23% | [7]; at 1.2 µM 4% | [7]; at 3.7 µM -3% | [7]; at 11.0 µM 9% | [8]; [17] -8% | [9]; at 1.2 µM 2% | [9]; at 3.7 µM -4% | [9]; at 11.0 µM 20% | [10]; [17] 0% | [11]; at 1.2 µM -1% | [11]; at 3.7 µM 5% | [11]; [17] -18% | [11]; at 11.0 µM 15% | [12]; at 1.2 µM 5% | [12]; at 3.7 µM 6% | [12]; at 11.0 µM 13% | [13]; at 1.2 µM 4% | [13]; at 3.7 µM 4% | [13]; at 11.0 µM 16% | [14]; at 1.2 µM 14% | [14]; at 3.7 µM 16% | [14]; at 11.0 µM 28% | [15]; [17] 22% | [16]; at 1.2 µM 5% | [16]; at 3.7 µM 9% | [16]; at 11.0 µM 24%
active: [1]; at 33.0 µM 97% | [1]; at 100.0 µM 98% | [2]; at 33.0 µM 90% | [2]; at 100.0 µM 98% | [4]; at 33.0 µM 97% | [4]; at 100.0 µM 99% | [5]; at 33.0 µM 97% | [5]; [18] 99% | [5]; at 50.0 µM 75.5% | [5]; at 100.0 µM 98% | [6]; at 33.0 µM 97% | [6]; [18] 98% | [6]; at 50.0 µM 80.4% | [6]; at 100.0 µM 99% | [7]; at 33.0 µM 97% | [7]; at 100.0 µM 99% | [8]; [18] 99% | [8]; at 50.0 µM 87% | [9]; at 33.0 µM 98% | [9]; at 100.0 µM 99% | [10]; [18] 99% | [10]; at 50.0 µM 84.8% | [11]; at 33.0 µM 91% | [11]; [18] 99% | [11]; at 50.0 µM 90.3% | [11]; at 100.0 µM 96% | [12]; at 33.0 µM 94% | [12]; at 100.0 µM 99% | [13]; at 33.0 µM 96% | [13]; at 100.0 µM 98% | [14]; at 33.0 µM 99% | [14]; at 100.0 µM 99% | [15]; [18] 99% | [15]; at 50.0 µM 86.5% | [16]; at 33.0 µM 89% | [16]; at 100.0 µM 97%
